Results published in PubChem BioAssay (Tox21).
Results filed as inconclusive are left out. The source made the active and inactive calls. Unless noted, calls come from the whole dose curve; as a rule, active = well fitted curve in the direction sought with a large enough effect in the repeat runs; inconclusive = weak or mixed curves; inactive = no such curve, though single readings can be large; an effect the other way counts as inactive or inconclusive.

Key:
[1] = target: Estrogen receptor beta (Homo sapiens) (UniProt Q92731); assay: qHTS assay to identify small molecule agonists of the estrogen receptor beta (ER-beta) signaling pathway (AID 1259377; active = well fitted activation curve with a large enough effect in the signal ratio in the repeat runs, not every such curve was filed as active; the % refers to the signal ratio)
Outline: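 ER-beta-UAS-bla HEK293T cells in medium with 2% charcoal-stripped FBS were exposed to compounds for 16 h at 37C. Beta-lactamase reporter activity was read as fluorescence after 2 h with LiveBLAzer B/G FRET substrate at room temperature.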

[2] = target: Estrogen receptor beta (Homo sapiens) (UniProt Q92731); assay: qHTS assay to identify small molecule antagonists of the estrogen receptor beta (ER-beta) signaling pathway (AID 1259378; active = well fitted inhibition curve with a large enough effect in the signal ratio in the repeat runs, not every such curve was filed as active; the % refers to the signal ratio)
Outline: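 Antagonist mode: compounds added to beta-lactamase reporter HEK293T ER-beta-UAS cells stimulated with E2 (1nM final), 16 hr at 37C. LiveBLAzer B/G FRET substrate, 2 hours room temperature, fluorescence read-out.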

[3] = qHTS assay to identify small molecule agonists of the estrogen receptor beta (ER-beta) signaling pathway - cell viability counter screen (AID 1259380); note: nearly all actives have a fitted effect of over 30% in size
Outline: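 Cell viability counter screen: CellTiter-Glo luminescence (30 min, room temperature) measured in the same wells as the beta-lactamase readout, after 16 hr compound exposure at 37C of ER-beta-bla HEK293T cells in 2% charcoal-stripped FBS medium.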

[4] = qHTS assay to identify small molecule antagonists of the estrogen receptor beta (ER-beta) signaling pathway - cell viability counter screen (AID 1259382);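 note: HEK293T cells carrying ER-beta-UAS-bla reporter stimulated with estradiol; series mostly up to about 92 µM; nearly all actives have a fitted effect of over 55% in size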
Outline: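 Cytotoxicity was measured in the same wells by CellTiter-Glo luminescence after 30 min at room temperature. Cells were ER-beta-bla HEK293T in charcoal-stripped serum, given compound together with 1 nM E2 and incubated 16 h at 37C.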

[5] = target: Estrogen receptor (Homo sapiens) (UniProt P03372); assay: qHTS assay to identify small molecule agonists of the estrogen receptor alpha (ER-alpha) signaling pathway in the presence of an antagonist (AID 1259383; calls by dose curve; note: top concentration of the series differs between compounds; nearly all actives have a fitted effect of over 15% in size)
Outline: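 Agonist-mode confirmation run in the presence of 10.0nM (final) ICI-182,780 antagonist. The reporter was ERE-driven luciferase in VM7Luc4E2 cells, grown in charcoal-stripped serum. Cells were exposed to 15-concentration compound series for 22hr, then ONE-Glo luminescence was read.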

[6] = qHTS assay to identify small molecule agonists or antagonists of the thyroid stimulating hormone receptor (TSHR) signaling pathway - wild type cell line counter screen (AID 1259384; calls by dose curve)
Outline: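 Counter screen in untransfected Hek293: compounds (15-point titration, triplicate) plus phosphodiesterase inhibitor Ro20-1724 added after 18 h plating; 30 min RT. Intracellular cAMP via competitive d2/cryptate immunoassay, 1 h incubation.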

[7] = target: Thyrotropin receptor (Homo sapiens) (UniProt P16473); assay: qHTS assay to identify small molecule antagonists of the thyroid stimulating hormone receptor (TSHR) signaling pathway (AID 1259385; calls by dose curve; note: nearly all actives have a fitted effect of over 20% in size)
Outline: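 Antagonist mode: compound-treated TSHR-expressing HEK293 cells were stimulated with 1.5 ng/mL TSH (final) in presence of Ro20-1724 for 30 min at RT. HTRF cAMP detection after 1 h; each compound tested at 15 concentrations, triplicate.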

[8] = qHTS assay to identify small molecule agonists of the estrogen receptor alpha (ER-alpha) signaling pathway in the presence of an antagonist - cell viability counter screen (AID 1259386); note: series mostly up to about 92 µM; nearly all actives have a fitted effect of over 30% in size
Outline: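 Compounds tested at 15 concentrations for 22 h at 37C alongside 10.0nM (final) ICI-182,780 antagonist, in VM7Luc4E2 cells grown in phenol red-free, charcoal-stripped medium. Viability read by CellTiter-Fluor fluorescence after 1 h reagent incubation.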

[9] = target: Progesterone receptor (Homo sapiens) (UniProt P06401); assay: qHTS assay to identify small molecule agonists of the progesterone receptor (PR) signaling pathway (AID 1346784; calls by dose curve; note: nearly all actives have a fitted effect of over 30% in size)
Outline: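 PR-UAS-bla HEK 293T cells (beta-lactamase reporter under UAS) in 2% charcoal-stripped FBS, dosed with 23 nL compound after 6 hr, incubated 16hr at 37C. LiveBLAzer B/G FRET substrate added, fluorescence read after 2 hours.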

[10] = qHTS assay to identify small molecule agonists of the progesterone receptor (PR) signaling pathway - cell viability counter screen (AID 1346799; calls by dose curve; note: nearly all actives have a fitted effect of over 45% in size)
Outline: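 Counter screen in the PR-UAS-bla HEK293T wells (2% charcoal-stripped FBS, 16 h compound exposure at 37 C) after the bla read. CellTiter-Glo added, 30 min at room temperature, luminescence read as cell viability.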

[11] = qHTS assay to identify small molecule antagonists of the TGF-beta/Smad signaling pathway - cell viability counter screen (AID 1346824); note: nearly all actives have a fitted effect of over 50% in size
Outline: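 Cytotoxicity counter-screen run in the same wells as the beta-lactamase Smad reporter read: CellTiter-Glo luminescence after 30 min at room temperature. HEK 293T SBE-bla cells had 5 hr compound exposure at 37 C with TGF-beta1 (0.25 ng/mL stock).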

[12] = qHTS assay to identify small molecule agonists of the TGF-beta/Smad signaling pathway - cell viability counter screen (AID 1346829); note: top concentration of the series differs between compounds; nearly all actives have a fitted effect of over 45% in size
Outline: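 Here the cytotoxicity of library compounds is measured in SBE-bla HEK 293T cells treated for 5 hr, using CellTiter-Glo added to wells already read for the beta-lactamase reporter.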

[13] = qHTS assay to identify small molecule agonists of the TGF-beta/Smad signaling pathway (AID 1346859; active = well fitted activation curve with a large enough effect in the signal ratio in the repeat runs, not every such curve was filed as active; the % refers to the signal ratio; note: series mostly up to about 77 µM)
Outline: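 SBE-bla HEK293T cells plated overnight, then compound exposure for 5 h at 37 C. Beta-lactamase reporter read with LiveBLAzer B/G FRET substrate after 2 h at room temperature, fluorescence at 405 nm excitation, 460/530 nm emission.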

[14] = target: Thyrotropin-releasing hormone receptor (Homo sapiens) (UniProt P34981); assay: qHTS assay to identify small molecule antagonists of the thyrotropin-releasing hormone receptor (TRHR) signaling pathway (AID 1346877; active = well fitted inhibition curve with a large enough effect in the repeat runs, not every such curve was filed as active; note: series mostly up to about 51 µM)
Outline: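 Antagonist mode: after a 5 min room-temperature compound exposure, cells were stimulated with 1 nM (final) TRH. Dye-loaded TRHR-HEK293 cells were used, and calcium-dependent fluorescence was followed for 3 min, with 15-point titrations run in triplicate.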

[15] = target: Thyrotropin-releasing hormone receptor (Homo sapiens) (UniProt P34981); assay: qHTS assay to identify small molecule agonists of the thyrotropin-releasing hormone receptor (TRHR) signaling pathway (AID 1346891; calls by dose curve; note: series mostly up to about 58 µM)
Outline: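 HEK293 cells expressing TRHR plated 18 h at 37 C/5% CO2, calcium dye-loaded 2 h at 37 C, then compound added (agonist mode); kinetic calcium fluorescence read 3 min at 1 s intervals; 15 concentrations in triplicate.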

[16] = target: Progesterone receptor (Homo sapiens) (UniProt P06401); assay: qHTS assay to identify small molecule antagonists of the progesterone receptor (PR) signaling pathway (AID 1346795; active = well fitted inhibition curve with a large enough effect in the signal ratio in the repeat runs, not every such curve was filed as active; the % refers to the signal ratio)
Outline: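 PR-UAS-bla HEK293T cells with beta-lactamase reporter under UAS control, in 2% charcoal-stripped FBS, treated with compounds plus 1 nM promegestone (R5020, final) for 16 hr at 37C. Read-out: FRET beta-lactamase substrate fluorescence after 2 hr at room temperature.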

[17] = qHTS assay to identify small molecule antagonists of the progesterone receptor (PR) signaling pathway - cell viability counter screen (AID 1346798); note: series mostly up to about 92 µM; nearly all actives have a fitted effect of over 50% in size
Outline: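 PR-UAS-bla HEK293T cells, 3,000/well in 2% charcoal-stripped FBS medium, dosed with compounds plus R5020 agonist and incubated 16 h at 37C. Viability then measured in the same wells by CellTiter-Glo luminescence after 30 min at RT.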

[18] = qHTS assay to identify small molecule agonists of the androgen receptor (AR) signaling pathway in the presence of an antagonist - cell viability counter screen (AID 1259379);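 note: MDA-kb2 human breast cancer cells carrying an MMTV luciferase reporter; series mostly up to about 92 µM; nearly all actives have a fitted effect of over 25% in size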
Outline: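 Cytotoxicity counter-screen run in the same wells as the nilutamide-challenged (3.0 µM final) AR agonist assay in MDA-kb2 cells. Compounds tested at 15 concentrations for 16 h, 37 °C without CO2; CellTiter-Fluor fluorescence read.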

Measured: Potency

Chain of Thyrotropin-releasing hormone receptor (Homo sapiens) (P34981 whole entry, looked up): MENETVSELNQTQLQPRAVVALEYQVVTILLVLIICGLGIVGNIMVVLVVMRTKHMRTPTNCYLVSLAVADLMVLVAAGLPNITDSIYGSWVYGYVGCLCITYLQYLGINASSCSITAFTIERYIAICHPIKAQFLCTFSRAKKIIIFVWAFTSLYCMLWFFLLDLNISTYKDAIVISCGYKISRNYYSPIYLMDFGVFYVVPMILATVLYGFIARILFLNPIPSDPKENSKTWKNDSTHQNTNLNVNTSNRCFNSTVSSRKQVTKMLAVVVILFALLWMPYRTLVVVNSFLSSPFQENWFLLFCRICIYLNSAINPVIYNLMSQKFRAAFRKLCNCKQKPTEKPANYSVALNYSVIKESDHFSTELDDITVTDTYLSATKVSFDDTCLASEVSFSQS
Chain of Estrogen receptor (Homo sapiens) (P03372 whole entry, looked up): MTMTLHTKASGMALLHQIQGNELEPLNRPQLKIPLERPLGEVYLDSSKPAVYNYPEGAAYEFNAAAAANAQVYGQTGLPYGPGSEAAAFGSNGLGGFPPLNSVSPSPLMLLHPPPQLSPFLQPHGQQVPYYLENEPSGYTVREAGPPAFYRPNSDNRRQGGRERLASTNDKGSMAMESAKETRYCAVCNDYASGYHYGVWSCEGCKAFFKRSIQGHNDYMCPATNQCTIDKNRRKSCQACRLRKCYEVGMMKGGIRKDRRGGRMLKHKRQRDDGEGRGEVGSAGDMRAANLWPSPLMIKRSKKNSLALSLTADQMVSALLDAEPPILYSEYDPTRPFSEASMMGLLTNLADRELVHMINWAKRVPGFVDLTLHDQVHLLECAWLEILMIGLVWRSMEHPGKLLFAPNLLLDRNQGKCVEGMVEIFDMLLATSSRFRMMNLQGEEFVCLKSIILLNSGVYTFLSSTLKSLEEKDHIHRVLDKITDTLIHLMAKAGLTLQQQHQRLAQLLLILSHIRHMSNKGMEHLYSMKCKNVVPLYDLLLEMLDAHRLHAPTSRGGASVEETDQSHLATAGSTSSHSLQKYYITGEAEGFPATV
Chain of Estrogen receptor beta (Homo sapiens) (Q92731 whole entry, looked up): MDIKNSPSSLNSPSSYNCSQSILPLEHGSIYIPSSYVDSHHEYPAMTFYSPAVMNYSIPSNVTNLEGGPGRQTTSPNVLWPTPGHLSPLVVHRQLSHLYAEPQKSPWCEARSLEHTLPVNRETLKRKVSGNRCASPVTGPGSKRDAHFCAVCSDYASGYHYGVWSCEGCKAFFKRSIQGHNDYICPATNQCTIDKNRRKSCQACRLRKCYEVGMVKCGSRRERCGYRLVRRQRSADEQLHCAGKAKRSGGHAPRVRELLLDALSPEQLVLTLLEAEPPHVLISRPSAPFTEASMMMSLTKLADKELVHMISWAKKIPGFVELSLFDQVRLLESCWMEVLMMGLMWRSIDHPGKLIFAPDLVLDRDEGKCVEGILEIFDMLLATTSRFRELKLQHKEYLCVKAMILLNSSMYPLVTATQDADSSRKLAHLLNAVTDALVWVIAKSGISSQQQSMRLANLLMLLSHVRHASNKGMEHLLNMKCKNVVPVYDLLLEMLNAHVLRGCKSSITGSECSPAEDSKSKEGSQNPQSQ
Chain of Thyrotropin receptor (Homo sapiens) (P16473 whole entry, looked up): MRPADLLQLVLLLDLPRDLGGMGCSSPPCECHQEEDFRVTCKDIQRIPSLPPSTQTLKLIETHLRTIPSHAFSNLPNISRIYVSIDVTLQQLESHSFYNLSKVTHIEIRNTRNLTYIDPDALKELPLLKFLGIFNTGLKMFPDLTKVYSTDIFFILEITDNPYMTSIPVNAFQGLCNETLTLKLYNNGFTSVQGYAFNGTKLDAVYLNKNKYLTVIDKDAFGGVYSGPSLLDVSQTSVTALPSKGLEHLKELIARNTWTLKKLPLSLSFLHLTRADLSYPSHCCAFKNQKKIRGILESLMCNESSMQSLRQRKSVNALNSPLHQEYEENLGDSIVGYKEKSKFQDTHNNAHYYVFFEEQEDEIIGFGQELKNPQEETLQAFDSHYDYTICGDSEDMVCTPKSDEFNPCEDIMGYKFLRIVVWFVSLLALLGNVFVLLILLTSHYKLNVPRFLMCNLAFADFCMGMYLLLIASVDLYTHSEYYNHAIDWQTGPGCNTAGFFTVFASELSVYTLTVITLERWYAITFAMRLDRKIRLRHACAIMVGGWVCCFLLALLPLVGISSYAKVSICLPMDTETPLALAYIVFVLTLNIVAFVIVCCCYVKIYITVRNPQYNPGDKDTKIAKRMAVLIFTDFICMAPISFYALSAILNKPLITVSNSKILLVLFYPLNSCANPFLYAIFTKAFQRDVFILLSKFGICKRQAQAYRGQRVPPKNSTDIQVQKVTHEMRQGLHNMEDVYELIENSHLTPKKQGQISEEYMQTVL
Chain of Progesterone receptor (Homo sapiens) (P06401 whole entry, looked up): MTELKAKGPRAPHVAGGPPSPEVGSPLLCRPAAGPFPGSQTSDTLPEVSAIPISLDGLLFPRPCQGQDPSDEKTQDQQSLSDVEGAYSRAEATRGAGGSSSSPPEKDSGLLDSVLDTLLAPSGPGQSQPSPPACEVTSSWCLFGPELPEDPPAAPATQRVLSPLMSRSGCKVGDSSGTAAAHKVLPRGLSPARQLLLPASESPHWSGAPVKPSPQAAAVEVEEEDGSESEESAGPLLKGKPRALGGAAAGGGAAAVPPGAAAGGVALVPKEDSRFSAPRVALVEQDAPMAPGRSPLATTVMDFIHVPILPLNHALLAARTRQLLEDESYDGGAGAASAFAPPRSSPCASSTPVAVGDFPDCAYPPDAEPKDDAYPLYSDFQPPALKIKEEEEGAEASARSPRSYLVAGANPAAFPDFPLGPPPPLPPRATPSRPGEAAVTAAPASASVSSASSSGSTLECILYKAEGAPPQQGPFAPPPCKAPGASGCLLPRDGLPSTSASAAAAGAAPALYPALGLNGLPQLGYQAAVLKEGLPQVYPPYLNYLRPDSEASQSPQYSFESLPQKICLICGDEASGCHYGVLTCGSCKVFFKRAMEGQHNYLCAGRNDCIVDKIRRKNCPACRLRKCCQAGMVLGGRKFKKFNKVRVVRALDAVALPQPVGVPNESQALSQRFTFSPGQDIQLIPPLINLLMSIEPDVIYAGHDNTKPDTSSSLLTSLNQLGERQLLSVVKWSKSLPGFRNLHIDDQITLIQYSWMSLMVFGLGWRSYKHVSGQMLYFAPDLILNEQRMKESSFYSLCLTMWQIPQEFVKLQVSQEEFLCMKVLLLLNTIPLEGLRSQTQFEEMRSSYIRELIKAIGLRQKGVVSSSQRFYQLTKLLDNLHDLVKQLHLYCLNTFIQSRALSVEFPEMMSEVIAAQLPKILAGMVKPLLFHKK

CN(C)CCCN(C)CCCN(C)C
not listed: [16] | [17] | [18]
inactive: all other assays above

CC(C)=CCC/C(C)=C/C#N
not listed: [1] | [2] | [3] | [9] | [18]
inactive: all other assays above

C[C@H]1[C@H](NC(=O)/C(=N/OC(C)(C)C(=O)O)c2csc(N)n2)C(=O)N1S(=O)(=O)O (stereo in doubt)
not listed: [5] | [11] | [14] | [15] | [18]
inactive: all other assays above

FB(F)F
not listed: [1] | [2] | [4]
inactive: all other assays above

CC(=O)C1CCCCC1=O (stereo not given)
not listed: [1] | [2] | [10] | [18]
inactive: all other assays above
